Assay results taken from ChEMBL document CHEMBL3988442, “University of Dundee, Small-Polar-MMV Screening Library” (2021).
Screen size: about 48,000 compounds; about 13,000 (27%) showed an effect of 50% or more. The list shows a part of the results.

system: Wolbachia pipientis; experiment: Anti-Wolbachia Cell-Based Screen; assay type: functional; set-up: scale not given: in the data most compounds retested in dose-response had high values; conditions: 5 µM

SMILES	Percent Effect
O=C(Cc1ccc2c(c1)OCCO2)N1CCCC(n2cccn2)C1 (stereo unspecified)	7.45%
O=C(Cn1cccnc1=O)NCc1cccnc1OCC(F)(F)F	2.082%
Cn1nc(C#N)c2c1CN(C(=O)c1cccnc1)CCC2.O=C(O)C(F)(F)F	29.43%
Cl.NCC(=O)N1CCCC1c1n[nH]cc1-c1ccccc1F (stereo unspecified)	132.3%
O=C(NCCNc1cnccn1)C1CCN(C(=O)N2CCCC2)CC1	14.69%
CNc1nc2c(s1)C(=O)CN(C(=O)NCCc1ccccc1)C2	90.96%
Cc1ccccc1C(=O)N1CCOCC1CN(C)C.O=CO (stereo unspecified)	-21.7%
CCC(CNC(=O)C1CCC1)(OC)c1ccccc1 (stereo unspecified)	-1.894%
Cc1nn(C)c(N(C)C)c1CNCc1cccc(OCCN(C)C)c1	-12.69%
CC(C)NC(=O)N(C)C(c1cccc(F)c1)c1ccccn1 (stereo unspecified)	108.7%
CN(C)C(=O)c1cccnc1SCc1ccccc1Cl	128.1%
CCCn1ccc(C(=O)N2CCC(C)CC2)n1	-7.324%
O=C(C1CC1)N1CCN2C[C@@H](CO)[C@H](c3ccccc3)[C@H]2C1	89.49%
COC1CCN(C(=O)c2ccc3ncsc3c2)CC1	13.06%
CCN(CC)C(CNCc1cc(F)cc(F)c1)c1ccco1 (stereo unspecified)	4.253%
CN(Cc1nc(Cc2ccccc2F)no1)CC1Cc2ccccc2O1 (stereo unspecified)	1.647%

SMILES	Percent Effect
COc1cccc(CN2C[C@H]3CC[C@H]2C3)c1OCCN1CCOCC1	3.067%
Cc1ccc2c(c1)[C@@H](CC(=O)N(C)C)CCO2	103.2%
CCCn1cc(NC(=O)c2cccc(CN3CC[C@H](O)C3)c2)nn1	12.98%
CN(C)C(=O)[C@H]1C[C@@H]2CN(S(=O)(=O)c3ccccc3)C[C@H]1O2	1.569%
NC(=O)C1CCN(CCCc2ccc(C(F)(F)F)cc2)CC1	5.084%
CCOCC1CN(C(=O)c2ccco2)Cc2cnn(C)c21 (stereo unspecified)	93.66%
CC(C)(C)C(=O)NCCC(=O)NCCc1ccn(-c2ccccc2)n1	101.3%
CC1CN(C)CCN1C(=O)c1cccn1Cc1ccncc1 (stereo unspecified)	17.94%
CCn1cnnc1C1CCN(C(=O)COCCc2ccccc2)CC1	1.598%
CCN(C)c1ncnc2c1CCN(Cc1nccs1)CC2.O=C(O)C(F)(F)F.O=C(O)C(F)(F)F	-6.805%
COc1ccc(-c2nc(CN3CCCC(OC)C3)c(C)o2)c(F)c1 (stereo unspecified)	6.893%
Cc1ccc(C(=O)NC(C)Cn2cccn2)c(=O)[nH]1 (stereo unspecified)	-0.2392%
O=C(c1c[nH]cn1)N1CCC(n2cc(-c3ccsc3)nn2)CC1	-0.5309%
CC(=O)N(Cc1noc(C)n1)C1CCN(Cc2cc(C)on2)C1 (stereo unspecified)	0.668%
Cc1cccc(CN2C[C@@H]3COC[C@]3(COc3ccc(C#N)cn3)C2)n1	-1.985%
